We go through 25 sequences from the OligoGym collection.
Note: reference of the scale not given here.

The first test concerns the target DDB2. Description: pooled miR-30 sensor sort-seq; sequence = guide strand. The following applies: shRNA.
On to AACTTTTGAAATTAGGATCTGG, for which the sensor-assay potency score (higher = more potent) worked out at 0.321. The sequence TTCGGCTACTAGCAGACACATC returned a sensor-assay potency score (higher = more potent) of -1.25. Still for that read-out and setting: for TACAACTTTTGAAATTAGGATC the value was -0.816; for TTTGCCGTCCATGTTCAGCAGG, -0.642.

TAGAGCTGACACATCATCTTCC yielded a sensor-assay potency score (higher = more potent) of 0.382. In turn, TAAACTCGGATCTCGCTCTTCT came in with a sensor-assay potency score (higher = more potent) of 0.0905. Same read-out and setting: then TTGATGGTGTCTGAGCTGGCAA, with -1.17. On the same count and under the same terms, then AACTCGGATCTCGCTCTTCTGG, with -1.5; and TCTGAGTCACATCTTCTGCTAG, with -0.241; and TCGAACACGTCGATCGTCCTCA, with -0.285. TGACACATCATCTTCCCTGAGT came in with a sensor-assay potency score (higher = more potent) of 0.0365.

The sequence TTTTGAAATTAGGATCTGGGTA gave a sensor-assay potency score (higher = more potent) of -0.102. On the same count and under the same terms, then TTTGAAATTAGGATCTGGGTAT, with -0.00871.

Another test addresses DDX28. The description is as above. The following applies: shRNA.
TTGACAACCAGCTCCACACCAG displayed a sensor-assay potency score (higher = more potent) of -0.162. On the same count and under the same terms, then TTCCAGGAAGCTTTCATCCAGC, with -0.626. TTCGTCGGGACTGCGGACCGTG returned a sensor-assay potency score (higher = more potent) of -0.386. In the case of TCATCCAACACCAAGAAGGAGA, the sensor-assay potency score (higher = more potent) is -0.925.

The sequence ATAATTGACAACCAGCTCCACA gave a sensor-assay potency score (higher = more potent) of -0.971. For TTGGATTTTGTGGTCATCCAGA, the sensor-assay potency score (higher = more potent) was -0.675. For TAGTGCGTGCAGCACACGGGGC, the sensor-assay potency score (higher = more potent) was -1.65. The same measure, in the same setting: for TTCTGCTCTGTCACGATGCTTG the value was -0.667.

For TAGTCCTGGAAGACTTCTCCTT, the sensor-assay potency score (higher = more potent) is -1.12.

TATGTCTCGGGAGCTCTTCTGG registered a sensor-assay potency score (higher = more potent) of -0.986.

In turn, TAGCTGAGAGTCTTGCCACTGC came in with a sensor-assay potency score (higher = more potent) of -0.373. Same read-out and setting: for TAATCTTGCAGCGTTGGGGGGA the value was -0.579.
